How the values were obtained:
Assay in all cases: log2 ratio of Biotin-Ahx-Ub-VS probe labelling (fragment/DMSO); higher = less target engagement (more negative = stronger competition), active = hit call of the paper (q ≤ 0.05, log2 ratio ≤ -1)
Settings in all cases: compound concentration: 200 uM; treatment time: 3 h
USP34 = USP34 (UniProt Q70CQ2)
How it was run: (§1)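 Global-median-normalised Spectronaut label-free quantities were compared by unpaired t-test, and values are average log2 ratios of fragment over vehicle. Only proteins with ≥2 unique peptides were used. HEK293T lysate (495 µg per sample) was treated in triplicate with fragment at 200 µM or vehicle for 3 h and then with Biotin-Ahx-Ub-VS at 0.5 µM final for 1 h. Labelled DUBs were then NeutrAvidin-enriched, digested with LysC and trypsin, and run by diaPASEF LC-MS/MS.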

USP36 = target: T1, USP36 (UniProt Q9P275)
T1 sequence (whole entry): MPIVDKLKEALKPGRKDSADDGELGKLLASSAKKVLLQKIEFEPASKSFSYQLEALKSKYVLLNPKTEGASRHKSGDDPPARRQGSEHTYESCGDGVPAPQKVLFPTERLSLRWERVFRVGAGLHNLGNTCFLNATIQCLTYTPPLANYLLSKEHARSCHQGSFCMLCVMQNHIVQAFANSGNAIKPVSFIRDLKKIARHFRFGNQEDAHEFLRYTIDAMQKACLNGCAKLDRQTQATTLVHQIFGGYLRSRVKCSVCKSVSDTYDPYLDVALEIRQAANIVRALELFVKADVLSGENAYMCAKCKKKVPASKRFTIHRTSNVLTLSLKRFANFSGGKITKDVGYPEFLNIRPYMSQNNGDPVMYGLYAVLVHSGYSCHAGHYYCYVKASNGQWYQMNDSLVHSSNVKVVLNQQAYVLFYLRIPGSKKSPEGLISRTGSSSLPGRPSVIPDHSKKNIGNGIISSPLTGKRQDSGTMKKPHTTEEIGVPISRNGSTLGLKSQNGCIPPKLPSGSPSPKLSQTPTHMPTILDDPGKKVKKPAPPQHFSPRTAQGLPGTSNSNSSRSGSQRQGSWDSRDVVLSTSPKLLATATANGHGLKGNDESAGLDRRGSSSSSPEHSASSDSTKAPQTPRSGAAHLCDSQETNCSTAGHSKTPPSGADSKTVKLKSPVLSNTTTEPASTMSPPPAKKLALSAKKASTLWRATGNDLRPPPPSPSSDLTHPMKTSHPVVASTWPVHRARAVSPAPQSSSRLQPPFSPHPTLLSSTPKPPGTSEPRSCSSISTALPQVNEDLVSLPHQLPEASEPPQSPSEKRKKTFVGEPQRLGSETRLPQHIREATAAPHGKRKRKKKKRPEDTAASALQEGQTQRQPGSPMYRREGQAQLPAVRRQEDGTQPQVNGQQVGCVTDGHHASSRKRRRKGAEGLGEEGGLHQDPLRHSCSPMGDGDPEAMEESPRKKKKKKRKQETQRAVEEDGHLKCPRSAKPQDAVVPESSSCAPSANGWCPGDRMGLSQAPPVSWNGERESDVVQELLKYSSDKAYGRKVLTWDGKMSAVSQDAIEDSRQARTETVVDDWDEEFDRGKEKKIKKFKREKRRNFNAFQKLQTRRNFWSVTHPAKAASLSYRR
How it was run: as §1

USP38 = target: T2, USP38 (UniProt Q8NB14)
T2 sequence (whole entry): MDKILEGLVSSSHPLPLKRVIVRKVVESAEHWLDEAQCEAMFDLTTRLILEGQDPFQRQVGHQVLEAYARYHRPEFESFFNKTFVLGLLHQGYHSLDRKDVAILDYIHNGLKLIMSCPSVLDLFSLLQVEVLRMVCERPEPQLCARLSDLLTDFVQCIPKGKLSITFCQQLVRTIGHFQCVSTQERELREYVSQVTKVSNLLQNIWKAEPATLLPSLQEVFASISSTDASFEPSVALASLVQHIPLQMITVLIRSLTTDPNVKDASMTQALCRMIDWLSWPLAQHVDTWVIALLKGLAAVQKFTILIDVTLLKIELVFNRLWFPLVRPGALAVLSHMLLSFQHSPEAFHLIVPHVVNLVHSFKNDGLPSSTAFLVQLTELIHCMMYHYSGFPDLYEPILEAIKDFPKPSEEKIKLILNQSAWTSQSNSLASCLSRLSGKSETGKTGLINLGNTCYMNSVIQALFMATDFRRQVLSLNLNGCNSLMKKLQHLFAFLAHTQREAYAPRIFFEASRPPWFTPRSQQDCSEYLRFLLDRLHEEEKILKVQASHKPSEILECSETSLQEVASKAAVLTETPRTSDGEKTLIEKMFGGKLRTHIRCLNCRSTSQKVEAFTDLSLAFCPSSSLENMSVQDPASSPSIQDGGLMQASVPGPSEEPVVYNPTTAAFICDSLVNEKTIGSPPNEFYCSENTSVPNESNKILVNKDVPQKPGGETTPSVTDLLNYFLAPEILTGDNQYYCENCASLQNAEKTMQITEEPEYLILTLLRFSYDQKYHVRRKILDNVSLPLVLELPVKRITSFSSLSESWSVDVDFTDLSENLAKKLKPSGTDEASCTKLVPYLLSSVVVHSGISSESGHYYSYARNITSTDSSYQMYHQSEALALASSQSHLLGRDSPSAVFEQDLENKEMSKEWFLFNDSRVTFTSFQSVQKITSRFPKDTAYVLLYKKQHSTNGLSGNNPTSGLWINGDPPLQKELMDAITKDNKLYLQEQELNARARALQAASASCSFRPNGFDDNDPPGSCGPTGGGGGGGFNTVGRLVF
How it was run: as §1

USP39 = target: T3, USP39 (UniProt Q53GS9)
T3 sequence (whole entry): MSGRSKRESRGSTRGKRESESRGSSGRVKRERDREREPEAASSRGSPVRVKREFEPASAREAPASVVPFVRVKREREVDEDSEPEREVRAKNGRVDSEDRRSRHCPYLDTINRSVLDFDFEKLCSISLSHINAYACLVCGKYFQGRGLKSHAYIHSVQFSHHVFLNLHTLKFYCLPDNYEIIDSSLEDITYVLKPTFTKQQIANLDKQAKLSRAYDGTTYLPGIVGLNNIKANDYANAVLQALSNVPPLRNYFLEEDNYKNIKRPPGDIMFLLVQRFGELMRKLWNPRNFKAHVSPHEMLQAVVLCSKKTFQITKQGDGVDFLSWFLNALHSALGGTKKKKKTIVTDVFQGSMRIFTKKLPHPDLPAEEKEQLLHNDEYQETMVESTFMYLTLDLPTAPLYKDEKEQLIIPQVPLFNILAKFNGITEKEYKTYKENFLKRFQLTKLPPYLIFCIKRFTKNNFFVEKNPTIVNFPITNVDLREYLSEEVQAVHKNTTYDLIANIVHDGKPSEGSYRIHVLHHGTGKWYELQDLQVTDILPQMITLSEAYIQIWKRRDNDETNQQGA
How it was run: as §1

USP4 = target: T4, USP4 (UniProt Q13107)
T4 sequence (whole entry): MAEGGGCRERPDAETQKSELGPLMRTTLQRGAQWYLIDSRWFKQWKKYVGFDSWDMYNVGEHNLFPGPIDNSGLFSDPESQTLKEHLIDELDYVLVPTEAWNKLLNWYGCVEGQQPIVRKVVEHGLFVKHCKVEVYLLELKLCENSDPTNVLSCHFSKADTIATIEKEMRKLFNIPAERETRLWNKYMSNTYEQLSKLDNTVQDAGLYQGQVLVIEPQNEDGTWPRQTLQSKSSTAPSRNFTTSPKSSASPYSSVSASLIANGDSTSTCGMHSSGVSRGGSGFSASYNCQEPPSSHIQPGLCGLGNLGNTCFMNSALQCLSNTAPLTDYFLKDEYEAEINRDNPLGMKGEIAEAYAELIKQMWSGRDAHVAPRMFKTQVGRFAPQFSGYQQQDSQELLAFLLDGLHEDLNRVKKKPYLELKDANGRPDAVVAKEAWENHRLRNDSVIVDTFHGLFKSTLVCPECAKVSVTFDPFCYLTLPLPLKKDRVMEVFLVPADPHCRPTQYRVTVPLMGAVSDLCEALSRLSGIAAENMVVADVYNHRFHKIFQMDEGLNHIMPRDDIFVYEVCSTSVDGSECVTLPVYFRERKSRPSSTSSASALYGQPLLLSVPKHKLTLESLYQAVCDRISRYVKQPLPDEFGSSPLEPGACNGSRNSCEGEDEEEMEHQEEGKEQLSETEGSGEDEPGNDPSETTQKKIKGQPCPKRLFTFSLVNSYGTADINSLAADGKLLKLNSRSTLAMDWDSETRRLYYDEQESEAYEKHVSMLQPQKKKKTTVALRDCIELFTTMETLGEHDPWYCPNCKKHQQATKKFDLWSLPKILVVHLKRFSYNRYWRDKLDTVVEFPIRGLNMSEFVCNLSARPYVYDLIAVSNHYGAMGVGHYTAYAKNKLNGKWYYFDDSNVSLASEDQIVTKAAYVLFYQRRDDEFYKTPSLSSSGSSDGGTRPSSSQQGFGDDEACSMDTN
How it was run: as §1

Measured: log2 ratio of Biotin-Ahx-Ub-VS probe labelling

Chain of USP34 (Q70CQ2 whole entry, the tested form may be a part): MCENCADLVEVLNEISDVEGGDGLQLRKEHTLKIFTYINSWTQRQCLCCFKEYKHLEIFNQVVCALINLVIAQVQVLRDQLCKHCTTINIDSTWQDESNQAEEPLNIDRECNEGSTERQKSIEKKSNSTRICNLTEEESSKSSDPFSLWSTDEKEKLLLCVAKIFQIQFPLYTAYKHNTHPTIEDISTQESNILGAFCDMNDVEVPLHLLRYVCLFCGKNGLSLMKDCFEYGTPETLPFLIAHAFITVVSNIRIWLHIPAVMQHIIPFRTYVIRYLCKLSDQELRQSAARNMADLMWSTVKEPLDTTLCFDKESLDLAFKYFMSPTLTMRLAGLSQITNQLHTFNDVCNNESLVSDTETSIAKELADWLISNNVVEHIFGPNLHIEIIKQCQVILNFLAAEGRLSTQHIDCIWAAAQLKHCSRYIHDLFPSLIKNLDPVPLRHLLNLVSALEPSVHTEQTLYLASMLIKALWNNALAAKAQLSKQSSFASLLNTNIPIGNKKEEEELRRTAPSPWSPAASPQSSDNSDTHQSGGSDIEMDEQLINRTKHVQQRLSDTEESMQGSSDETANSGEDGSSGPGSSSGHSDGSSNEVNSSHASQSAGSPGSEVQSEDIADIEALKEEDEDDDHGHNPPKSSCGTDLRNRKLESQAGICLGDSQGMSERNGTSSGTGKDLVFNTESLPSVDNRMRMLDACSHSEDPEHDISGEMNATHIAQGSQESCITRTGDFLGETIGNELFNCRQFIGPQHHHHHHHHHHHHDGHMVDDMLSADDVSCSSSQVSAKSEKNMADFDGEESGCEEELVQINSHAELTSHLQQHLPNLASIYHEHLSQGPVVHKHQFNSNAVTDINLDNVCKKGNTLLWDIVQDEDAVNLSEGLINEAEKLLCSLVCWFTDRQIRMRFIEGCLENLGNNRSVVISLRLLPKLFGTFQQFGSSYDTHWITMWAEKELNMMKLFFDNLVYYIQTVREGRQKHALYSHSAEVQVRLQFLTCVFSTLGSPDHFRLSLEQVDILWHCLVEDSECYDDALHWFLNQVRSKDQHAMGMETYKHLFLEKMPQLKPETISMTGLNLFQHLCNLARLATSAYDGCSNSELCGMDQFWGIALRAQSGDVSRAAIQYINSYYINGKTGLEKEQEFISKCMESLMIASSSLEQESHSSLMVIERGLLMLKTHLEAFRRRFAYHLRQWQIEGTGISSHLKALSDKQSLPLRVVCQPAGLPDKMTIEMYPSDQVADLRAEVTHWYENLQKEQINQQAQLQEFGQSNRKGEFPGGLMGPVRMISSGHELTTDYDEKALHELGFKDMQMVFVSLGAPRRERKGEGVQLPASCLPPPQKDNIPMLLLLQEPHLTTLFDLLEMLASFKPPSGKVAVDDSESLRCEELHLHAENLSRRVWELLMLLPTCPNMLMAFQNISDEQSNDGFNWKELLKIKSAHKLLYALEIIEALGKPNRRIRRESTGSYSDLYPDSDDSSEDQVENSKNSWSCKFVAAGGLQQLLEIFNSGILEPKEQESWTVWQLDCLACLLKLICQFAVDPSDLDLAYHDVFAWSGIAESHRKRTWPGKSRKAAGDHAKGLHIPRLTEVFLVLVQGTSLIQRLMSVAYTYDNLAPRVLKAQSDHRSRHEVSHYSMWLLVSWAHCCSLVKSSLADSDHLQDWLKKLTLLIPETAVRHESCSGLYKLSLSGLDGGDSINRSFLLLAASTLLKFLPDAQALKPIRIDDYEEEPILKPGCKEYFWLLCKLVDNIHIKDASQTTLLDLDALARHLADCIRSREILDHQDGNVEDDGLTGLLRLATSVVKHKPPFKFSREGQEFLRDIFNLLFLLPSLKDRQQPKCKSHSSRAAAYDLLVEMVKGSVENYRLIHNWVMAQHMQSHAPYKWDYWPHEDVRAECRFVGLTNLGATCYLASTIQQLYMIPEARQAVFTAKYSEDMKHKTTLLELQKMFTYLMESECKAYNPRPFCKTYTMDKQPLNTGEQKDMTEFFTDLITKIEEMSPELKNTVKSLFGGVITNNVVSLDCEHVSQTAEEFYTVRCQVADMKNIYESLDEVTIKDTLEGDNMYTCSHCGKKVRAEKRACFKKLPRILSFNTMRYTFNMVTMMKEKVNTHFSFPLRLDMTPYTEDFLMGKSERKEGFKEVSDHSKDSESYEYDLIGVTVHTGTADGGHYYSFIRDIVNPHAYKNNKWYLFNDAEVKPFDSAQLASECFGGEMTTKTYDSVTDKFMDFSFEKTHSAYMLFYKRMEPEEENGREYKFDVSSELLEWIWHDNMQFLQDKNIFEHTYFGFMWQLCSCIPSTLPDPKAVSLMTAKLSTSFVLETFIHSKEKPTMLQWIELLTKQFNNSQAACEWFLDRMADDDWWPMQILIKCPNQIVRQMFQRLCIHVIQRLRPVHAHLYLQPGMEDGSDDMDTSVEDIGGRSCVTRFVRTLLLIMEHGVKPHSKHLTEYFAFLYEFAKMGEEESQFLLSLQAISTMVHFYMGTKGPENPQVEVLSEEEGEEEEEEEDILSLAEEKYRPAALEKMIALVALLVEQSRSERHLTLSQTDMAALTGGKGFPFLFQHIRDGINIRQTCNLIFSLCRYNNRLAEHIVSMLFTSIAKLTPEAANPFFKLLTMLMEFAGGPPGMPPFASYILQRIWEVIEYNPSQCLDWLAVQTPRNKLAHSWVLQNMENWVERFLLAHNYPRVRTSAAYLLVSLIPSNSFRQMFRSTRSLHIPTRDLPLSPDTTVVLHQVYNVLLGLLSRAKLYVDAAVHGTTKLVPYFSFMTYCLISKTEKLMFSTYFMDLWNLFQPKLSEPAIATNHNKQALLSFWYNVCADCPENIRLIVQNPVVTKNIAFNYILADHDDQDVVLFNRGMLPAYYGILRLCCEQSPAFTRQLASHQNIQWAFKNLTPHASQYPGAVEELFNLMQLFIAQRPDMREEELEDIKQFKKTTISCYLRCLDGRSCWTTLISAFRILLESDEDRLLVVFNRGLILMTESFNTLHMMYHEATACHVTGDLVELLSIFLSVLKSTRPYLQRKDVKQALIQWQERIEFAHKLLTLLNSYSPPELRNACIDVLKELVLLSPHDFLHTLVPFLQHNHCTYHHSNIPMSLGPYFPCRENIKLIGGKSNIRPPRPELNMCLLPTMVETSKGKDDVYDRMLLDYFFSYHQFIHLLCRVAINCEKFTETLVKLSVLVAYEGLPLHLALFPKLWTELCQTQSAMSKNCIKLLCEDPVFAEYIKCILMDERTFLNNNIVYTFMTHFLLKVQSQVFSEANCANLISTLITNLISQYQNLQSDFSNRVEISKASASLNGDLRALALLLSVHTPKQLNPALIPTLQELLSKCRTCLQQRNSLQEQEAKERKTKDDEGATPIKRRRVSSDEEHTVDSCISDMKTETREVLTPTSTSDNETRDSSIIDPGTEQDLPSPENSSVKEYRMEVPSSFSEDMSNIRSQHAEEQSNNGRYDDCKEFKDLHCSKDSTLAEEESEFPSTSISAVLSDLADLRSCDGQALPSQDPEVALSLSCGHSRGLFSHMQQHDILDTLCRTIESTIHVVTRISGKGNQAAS

O=C(CCl)NC1(c2ccc3c(c2)OCCO3)CCCC1
inactive: USP34 -0.146 | USP36 -0.197 | USP38 -0.013 | USP39 0.277 | USP4 -0.0625
